# Assay results from PubChem BioAssay (NCATS).
# Records with an inconclusive call do not appear. Entries that show only a call come without a potency. Activity calls are given as the source filed them. Calls follow the shape of the dose curve; as a rule, active = well fitted inhibition curve with a large enough effect; inconclusive = small, poorly fitted or top-dose-only effect; inactive = flat fitted curve, though single readings scatter.
# Target: Glutathione peroxidase 1 (Homo sapiens) (UniProt P07203)
# Sequence (P07203 whole entry, looked up): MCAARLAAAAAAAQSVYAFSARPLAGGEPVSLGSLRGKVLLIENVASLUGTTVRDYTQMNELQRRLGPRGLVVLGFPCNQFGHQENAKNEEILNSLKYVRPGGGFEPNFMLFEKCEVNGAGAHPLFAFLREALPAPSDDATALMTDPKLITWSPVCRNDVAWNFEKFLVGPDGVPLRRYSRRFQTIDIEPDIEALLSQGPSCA
# Experiment: Primary qHTS Assay for Inhibitors of Recombinant Selenoprotein Glutathione Peroxidase 1 (GPX1) (AID 1845191)
# Conditions: recombinant GPX1, GR-coupled NADPH fluorescence, 15 min; series mostly up to 48.8 µM
# Outline: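 GPX1 10 nM, GR 100 nM, GSH 1 mM, NADPH 0.5 mM, CHP 0.5 mM (final). 30-min cpd preincubation, RT. Ex340/Em450 read t=0, t=15 min.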
# Also: nearly all actives have a fitted effect of over 65% in size.
row,Compound,Potency
1,COc1nccc(-c2c(-c3ccc(F)cc3)ncn2C2CCNCC2)n1,inactive
2,Cc1csc(-c2nnc(Nc3ccc(Oc4ncccc4-c4ccnc(N)n4)cc3)c3ccccc23)c1,inactive
3,O=C1C(c2c(O)[nH]c3ccccc23)=Nc2ccccc21,inactive
4,CCNC(=O)c1noc(-c2cc(C(C)C)c(O)cc2O)c1-c1ccc(CN2CCOCC2)cc1,inactive

# Target: Phospholipid hydroperoxide glutathione peroxidase GPX4 (Homo sapiens) (UniProt P36969)
# Sequence (P36969 whole entry, looked up): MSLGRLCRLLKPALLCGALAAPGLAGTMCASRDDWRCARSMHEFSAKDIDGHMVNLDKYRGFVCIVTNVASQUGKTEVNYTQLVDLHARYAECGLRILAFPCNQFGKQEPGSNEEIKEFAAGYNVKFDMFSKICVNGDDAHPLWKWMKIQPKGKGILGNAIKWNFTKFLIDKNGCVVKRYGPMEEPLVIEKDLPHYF
# Experiment: Primary qHTS Assay for Inhibitors of Recombinant Selenoprotein Glutathione Peroxidase 4 (GPX4) (AID 1845192); also: potency is read from the fitted curve at half-maximal effect
# Conditions: recombinant GPX4, GR-coupled NADPH fluorescence, 15 min; series mostly up to 50 µM
# Outline: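 qHTS, GR-coupled: GPX4 200 nM + cpd 30 min RT → GSH 1 mM, NADPH 0.5 mM, GR 100 nM → CHP 0.5 mM start; fluor 340/450 at t0 and t15 min; no-enzyme wells as control.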
Compound,Potency,"activity change, negative = inhibition"
COc1ccc2c(c1)c(C1=C(c3c[nH]c4ccccc34)C(=O)NC1=O)cn2CCCN(C)C,inactive,
CC[C@H](C=C[C@@H](C)[C@H]1CC[C@H]2[C@@H]3CC=C4C[C@@H](O)CC[C@]4(C)[C@@H]3CC[C@]12C)C(C)C,inactive,
O=C(NCCCCN1CCOCC1)c1cc2ccccc2o1,inactive,
Cn1cc(-c2ccc3nnc(Sc4ccc5ncccc5c4)n3n2)cn1,inactive,
Cc1nc(C(=O)NCC(=O)O)c(O)c2ccc(Oc3ccccc3)cc12,inactive,
O=C(CC12CC3CC(CC(C3)C1)C2)Nc1cccc2nc(NCCNCCO)ccc12,inactive,
CC(C)Oc1cc(Nc2nc(N[C@@H](C)c3ccc(F)cn3)ncc2Cl)[nH]n1,inactive,
CN1CCN2c3ncccc3Cc3ccccc3C2C1 (centres undefined),inactive,
C=CC(=O)Nc1cccc(Sc2nc(Nc3ccc(N4CCN(C)CC4)cc3)ncc2Cl)c1,inactive,
O=C(NC[C@H](O)CO)c1ccncc1Nc1ccc(I)cc1F,inactive,
N#Cc1c(N(CC(=O)O)CC(=O)O)sc(C(=O)O)c1CC(=O)O,,4.92% [at 0.409 µM] (inactive)
CCC[C@H](N[C@@H](C)C(=O)N1[C@@H]2CCCC[C@H]2C[C@H]1C(=O)O)C(=O)OCC,inactive,
Cc1ccc(C(=O)N(CCCN)[C@@H](c2nc3cc(Cl)ccc3c(=O)n2Cc2ccccc2)C(C)C)cc1,inactive,
CCCCC(F)(F)[C@@]1(O)CC[C@H]2[C@H](CC(=O)[C@@H]2CCCCCCC(=O)O)O1,inactive,
Cc1c(C(=O)Nc2ccc(N3C[C@@H](C)O[C@@H](C)C3)nc2)cccc1-c1ccc(OC(F)(F)F)cc1,inactive,
Cc1ccc(C2=Nc3ccc(Cl)cc3OC2)cc1,inactive,
O=C(Nc1ccc(OC(F)(F)F)cc1)c1sccc1NCc1ccnc2ccccc12,inactive,
COC1CCC(C(=O)c2ccc3nc4c(cc3c2)CCCO4)CC1 (centres undefined),inactive,
Cc1cnc(CNC(=O)c2c(=O)c3ccc(N4CCCN(C)CC4)nc3n3c2sc2ccccc23)cn1,,-0.552% [at 9.73 µM] (inactive)
C=C1c2cccc(O)c2C(O)=C2C(=O)[C@@]3(O)C(O)=C(C(N)=O)C(=O)[C@@H](N(C)C)[C@@H]3[C@@H](O)[C@H]12,11.4 µM (active),
CCn1c(-c2nonc2N)nc2cncc(CNC3CCNCC3)c21,inactive,
NS(=O)(=O)c1cc(Cl)c(Cl)c(S(N)(=O)=O)c1,inactive,
O=C(Nc1cccc(C(F)(F)F)c1)Nc1cc(S(=O)(=O)NC2CC2)ccc1-c1ccsc1,inactive,
COc1cc2nccc(Oc3ccc(NC(=O)Nc4cc(C)on4)c(Cl)c3)c2cc1OC,inactive,
c1ccc(CNc2nc(N3CCOc4ccccc43)nc3c2CCCC3)cc1,inactive,
